Experimental data as given in the supplement of paper PMC10849652.
About 8,800 targets were measured; listed, in parts, are those with a hit and a random draw of the rest. About 0.5% of all pairs of compound and target were hits. Unmarked numbers belong to inactive results.

Tests used:
Assay in all cases: log2 fold change, soluble protein after heating vs DMSO (PISA); higher = thermal stabilisation; K562 lysate, 10 uM; active = over 0.2 and 3.5 SD of the protein, either way, in both replicates (recomputed)
[1] = compound: NCC(=O)Nc1ccc(-n2nc(C(F)(F)F)cc2-c2ccc3c(ccc4ccccc43)c2)cc1
How it was run: (§1)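 Log-two fold change in thermal stability relative to solvent controls is reported from duplicates. For each sample, crude K562 extract from dounce-homogenised pellets in PBS pH 7.4 with 1 mM MgCl2, at 1 mg/mL protein, was treated with 10 μM compound for 30 min. Aliquots heated for 3 min across 48°C-58°C were pooled, brought to 0.5% NP-40 at 4°C and cleared at 21,000xg for 90 min. The supernatant was quantified by TMTpro 16plex LC-MS/MS with channel sums equalised.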

[2] = compound: O=C(CCCCCCC(=O)Nc1ccccc1)NO [vorinostat]
How it was run: as §1

[3] = compound: O=C(O)c1ccc2c(c1)nc(Nc1cccc(Cl)c1)c1ccncc12 [silmitasertib]
How it was run: as §1

[4] = compound: O=C1NC(=O)C(c2cnc3ccccn23)=C1c1cn2c3c(cc(F)cc13)CN(C(=O)N1CCCCC1)CC2
How it was run: as §1

[5] = compound: c1cn2cc(-c3ccc4cn[nH]c4c3)nc(Nc3ccc(N4CCOCC4)cc3)c2n1 [entospletinib]
How it was run: as §1

Sequence of UniProt P51159 (P51159 whole entry, looked up): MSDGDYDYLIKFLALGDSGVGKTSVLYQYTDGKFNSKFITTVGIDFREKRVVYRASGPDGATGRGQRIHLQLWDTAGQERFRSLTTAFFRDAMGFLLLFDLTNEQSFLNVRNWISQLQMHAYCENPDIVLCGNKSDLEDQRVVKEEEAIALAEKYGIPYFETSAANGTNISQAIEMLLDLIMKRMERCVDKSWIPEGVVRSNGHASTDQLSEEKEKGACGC
Sequence of UniProt Q4ADV7 (Q4ADV7 whole entry, looked up): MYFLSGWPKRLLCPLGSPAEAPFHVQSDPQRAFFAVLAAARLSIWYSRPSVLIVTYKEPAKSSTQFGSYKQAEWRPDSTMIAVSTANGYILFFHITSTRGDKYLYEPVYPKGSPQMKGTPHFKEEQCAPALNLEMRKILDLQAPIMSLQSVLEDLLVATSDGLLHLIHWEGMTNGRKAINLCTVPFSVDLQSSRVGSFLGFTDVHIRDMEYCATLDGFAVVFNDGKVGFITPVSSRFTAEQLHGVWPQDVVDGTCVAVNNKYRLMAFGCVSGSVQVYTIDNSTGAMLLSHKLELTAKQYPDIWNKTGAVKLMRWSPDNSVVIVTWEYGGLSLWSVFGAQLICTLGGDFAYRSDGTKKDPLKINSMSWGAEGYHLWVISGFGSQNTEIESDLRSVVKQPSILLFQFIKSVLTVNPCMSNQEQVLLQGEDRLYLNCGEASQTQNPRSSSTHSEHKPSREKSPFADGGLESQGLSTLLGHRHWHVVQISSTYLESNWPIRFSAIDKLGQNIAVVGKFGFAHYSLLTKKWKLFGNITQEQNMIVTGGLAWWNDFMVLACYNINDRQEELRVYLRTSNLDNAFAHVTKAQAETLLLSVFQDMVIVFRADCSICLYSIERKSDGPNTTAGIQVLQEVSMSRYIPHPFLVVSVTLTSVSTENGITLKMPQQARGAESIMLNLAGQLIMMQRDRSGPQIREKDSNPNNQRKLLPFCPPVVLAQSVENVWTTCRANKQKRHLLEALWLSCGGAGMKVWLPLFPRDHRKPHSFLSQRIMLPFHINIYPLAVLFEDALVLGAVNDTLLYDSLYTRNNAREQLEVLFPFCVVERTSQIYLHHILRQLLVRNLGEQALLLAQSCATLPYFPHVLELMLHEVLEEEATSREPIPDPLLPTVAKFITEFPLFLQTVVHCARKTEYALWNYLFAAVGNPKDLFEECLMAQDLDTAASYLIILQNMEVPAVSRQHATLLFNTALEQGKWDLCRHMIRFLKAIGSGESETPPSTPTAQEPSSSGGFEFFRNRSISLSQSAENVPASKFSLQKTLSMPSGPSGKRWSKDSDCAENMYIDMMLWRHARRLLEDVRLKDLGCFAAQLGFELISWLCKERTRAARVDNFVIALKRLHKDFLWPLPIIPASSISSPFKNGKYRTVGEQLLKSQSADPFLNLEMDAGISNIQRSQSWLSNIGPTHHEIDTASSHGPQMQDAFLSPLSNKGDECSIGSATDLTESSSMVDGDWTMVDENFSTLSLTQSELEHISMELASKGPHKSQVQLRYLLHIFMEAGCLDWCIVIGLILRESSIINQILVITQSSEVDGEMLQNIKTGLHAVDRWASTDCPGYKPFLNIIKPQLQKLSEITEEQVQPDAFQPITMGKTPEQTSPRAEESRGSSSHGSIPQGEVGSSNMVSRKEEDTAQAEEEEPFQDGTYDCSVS
Sequence of UniProt P19793 (P19793 whole entry, looked up): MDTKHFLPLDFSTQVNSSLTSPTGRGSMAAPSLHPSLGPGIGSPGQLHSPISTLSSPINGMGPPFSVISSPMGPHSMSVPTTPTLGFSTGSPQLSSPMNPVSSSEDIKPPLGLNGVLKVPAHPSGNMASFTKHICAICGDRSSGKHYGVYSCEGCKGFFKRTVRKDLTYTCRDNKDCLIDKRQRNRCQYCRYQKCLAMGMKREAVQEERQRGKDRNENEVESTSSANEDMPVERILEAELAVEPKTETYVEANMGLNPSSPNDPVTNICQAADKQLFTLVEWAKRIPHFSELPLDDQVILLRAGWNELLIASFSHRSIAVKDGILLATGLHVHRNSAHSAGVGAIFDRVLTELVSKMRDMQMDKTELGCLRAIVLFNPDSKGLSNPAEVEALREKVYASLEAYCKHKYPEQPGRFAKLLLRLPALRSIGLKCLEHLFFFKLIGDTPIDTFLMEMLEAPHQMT
Sequence of UniProt Q8N122 (Q8N122 whole entry, looked up): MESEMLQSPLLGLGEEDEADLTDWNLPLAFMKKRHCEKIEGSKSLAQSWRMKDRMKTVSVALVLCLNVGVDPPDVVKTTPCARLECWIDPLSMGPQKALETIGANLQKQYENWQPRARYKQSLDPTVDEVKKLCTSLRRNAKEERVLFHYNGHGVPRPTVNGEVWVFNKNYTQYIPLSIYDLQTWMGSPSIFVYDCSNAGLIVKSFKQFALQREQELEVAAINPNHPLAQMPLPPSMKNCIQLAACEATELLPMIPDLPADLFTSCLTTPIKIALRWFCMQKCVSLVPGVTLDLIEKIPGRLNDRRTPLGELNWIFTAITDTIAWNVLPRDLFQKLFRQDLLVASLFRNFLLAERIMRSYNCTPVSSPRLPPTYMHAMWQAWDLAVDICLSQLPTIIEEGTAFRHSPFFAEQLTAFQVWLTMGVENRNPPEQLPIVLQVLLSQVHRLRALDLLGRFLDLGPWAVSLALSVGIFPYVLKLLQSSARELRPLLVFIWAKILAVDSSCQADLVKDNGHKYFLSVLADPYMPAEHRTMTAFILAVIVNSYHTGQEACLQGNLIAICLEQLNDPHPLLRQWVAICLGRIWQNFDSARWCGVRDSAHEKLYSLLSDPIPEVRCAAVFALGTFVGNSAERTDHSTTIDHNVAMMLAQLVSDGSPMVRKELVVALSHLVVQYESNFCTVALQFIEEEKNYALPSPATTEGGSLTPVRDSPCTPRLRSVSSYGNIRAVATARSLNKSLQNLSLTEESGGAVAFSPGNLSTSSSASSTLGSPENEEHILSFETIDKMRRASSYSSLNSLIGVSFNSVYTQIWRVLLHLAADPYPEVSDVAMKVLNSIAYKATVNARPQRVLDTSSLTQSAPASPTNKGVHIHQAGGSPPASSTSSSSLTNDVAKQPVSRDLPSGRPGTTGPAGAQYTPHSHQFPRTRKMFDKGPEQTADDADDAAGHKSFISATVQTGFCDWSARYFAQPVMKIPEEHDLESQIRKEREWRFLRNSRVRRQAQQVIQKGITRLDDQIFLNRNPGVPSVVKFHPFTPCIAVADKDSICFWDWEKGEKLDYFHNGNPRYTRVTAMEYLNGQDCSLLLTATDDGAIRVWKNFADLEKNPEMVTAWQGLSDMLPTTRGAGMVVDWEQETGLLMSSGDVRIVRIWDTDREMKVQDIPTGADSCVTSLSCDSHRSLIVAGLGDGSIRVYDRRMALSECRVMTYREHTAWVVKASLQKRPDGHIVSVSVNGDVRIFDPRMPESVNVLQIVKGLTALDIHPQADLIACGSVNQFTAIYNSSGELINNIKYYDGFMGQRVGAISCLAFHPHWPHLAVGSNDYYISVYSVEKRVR
Sequence of UniProt Q96DM3 (Q96DM3 whole entry, looked up): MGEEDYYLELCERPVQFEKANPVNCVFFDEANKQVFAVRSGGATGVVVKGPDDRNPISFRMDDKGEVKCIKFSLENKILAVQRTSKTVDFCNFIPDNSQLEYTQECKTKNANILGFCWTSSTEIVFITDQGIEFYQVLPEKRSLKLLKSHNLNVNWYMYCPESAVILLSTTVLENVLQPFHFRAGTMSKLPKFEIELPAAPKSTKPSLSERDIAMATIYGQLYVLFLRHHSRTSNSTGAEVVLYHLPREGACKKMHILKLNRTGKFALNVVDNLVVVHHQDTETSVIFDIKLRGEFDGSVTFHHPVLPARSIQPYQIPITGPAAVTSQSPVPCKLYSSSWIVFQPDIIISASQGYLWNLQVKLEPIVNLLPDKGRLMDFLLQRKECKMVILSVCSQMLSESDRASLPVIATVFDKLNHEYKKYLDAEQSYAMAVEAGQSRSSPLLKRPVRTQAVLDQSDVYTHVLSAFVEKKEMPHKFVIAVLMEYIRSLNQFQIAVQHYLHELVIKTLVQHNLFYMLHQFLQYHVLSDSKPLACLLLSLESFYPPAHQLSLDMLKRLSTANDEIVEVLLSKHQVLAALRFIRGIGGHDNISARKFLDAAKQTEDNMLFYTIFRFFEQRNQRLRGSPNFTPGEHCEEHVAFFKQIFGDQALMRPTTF
Sequence of UniProt Q96LT9 (Q96LT9 whole entry, looked up): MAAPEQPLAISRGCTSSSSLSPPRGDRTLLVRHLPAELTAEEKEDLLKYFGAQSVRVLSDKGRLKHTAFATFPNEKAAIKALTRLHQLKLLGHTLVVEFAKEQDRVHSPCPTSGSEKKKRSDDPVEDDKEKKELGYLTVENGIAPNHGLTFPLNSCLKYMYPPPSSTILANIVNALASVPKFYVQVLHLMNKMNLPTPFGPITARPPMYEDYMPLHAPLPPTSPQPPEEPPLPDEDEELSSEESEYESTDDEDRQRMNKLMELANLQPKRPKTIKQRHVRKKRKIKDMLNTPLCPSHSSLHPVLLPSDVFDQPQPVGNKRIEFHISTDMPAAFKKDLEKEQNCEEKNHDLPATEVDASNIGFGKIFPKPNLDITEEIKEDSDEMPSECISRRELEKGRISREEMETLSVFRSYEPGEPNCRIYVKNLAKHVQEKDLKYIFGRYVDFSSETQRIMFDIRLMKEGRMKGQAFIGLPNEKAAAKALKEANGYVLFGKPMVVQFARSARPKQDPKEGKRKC
Sequence of UniProt Q53S08 (Q53S08 whole entry, looked up): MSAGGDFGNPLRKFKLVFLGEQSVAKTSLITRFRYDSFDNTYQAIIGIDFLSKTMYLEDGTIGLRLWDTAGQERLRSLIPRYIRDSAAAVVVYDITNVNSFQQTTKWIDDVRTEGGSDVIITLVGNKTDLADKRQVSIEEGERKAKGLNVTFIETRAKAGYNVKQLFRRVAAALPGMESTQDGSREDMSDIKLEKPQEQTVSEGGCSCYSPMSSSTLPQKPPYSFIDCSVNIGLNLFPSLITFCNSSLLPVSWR
Sequence of UniProt Q9Y225 (Q9Y225 whole entry, looked up): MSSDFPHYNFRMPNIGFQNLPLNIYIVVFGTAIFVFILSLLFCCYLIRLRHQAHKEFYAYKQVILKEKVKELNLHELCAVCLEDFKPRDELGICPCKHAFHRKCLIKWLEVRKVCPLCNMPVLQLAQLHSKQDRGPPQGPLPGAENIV

| Target | log2 fold change [1] | log2 fold change [2] | log2 fold change [3] | log2 fold change [4] | log2 fold change [5] |
| --- | --- | --- | --- | --- | --- |
| RBM5 (UniProt P52756) | 0.036 | -0.427 (active) | 0.072 | -0.056 | 0.023 |
| RAB27A (UniProt P51159) | -0.033 | -0.08 | 0.066 | -0.009 | 0.023 |
| RNASEL (UniProt Q05823) | -0.005 | -0.298 (active) | 0.055 | -0.021 | -0.023 |
| RBBP7 (UniProt Q16576) | -0.005 | -0.091 | 0.033 | -0.167 | 0 |
| RDH14 (UniProt Q9HBH5) | -0.072 | -0.318 (active) | 0.044 | 0.004 | 0.026 |
| RPS6KB1 (UniProt P23443) | -0.049 | -0.319 (active) | 0.132 | -0.017 | -0.005 |
| QRSL1 (UniProt Q9H0R6) | 0.066 | -0.308 (active) | 0.051 | 0.028 | 0.019 |
| RBSN (UniProt Q9H1K0) | 0.039 | 0.035 | -0.032 | -0.026 | -0.088 |
| RNF168 (UniProt Q8IYW5) | 0.056 | -0.313 | 0.025 | -0.046 | 0.042 |
| RPL36AL (UniProt Q969Q0) | -0.056 | 0.124 | 0.011 | 0.131 | -0.001 |
| RAB5IF isoform 5 (UniProt Q9BUV8) | -0.039 | -0.039 | -0.007 | – | -0.015 |
| RAD17 (UniProt O75943) | -0.044 | – | – | -0.052 | -0.039 |
| SCNM1 (UniProt Q9BWG6) | – | -0.13 | -0.102 | -0.082 | 0.092 |
| RAB6D (UniProt Q53S08) | -0.012 | 0.151 | -0.02 | -0.011 | -0.01 |
| RALGAPA1 isoform 6 (UniProt Q6GYQ0) | 0.047 | 0.034 | -0.054 | -0.027 | -0.022 |
| RSU1 (UniProt Q15404) | 0.018 | 0.15 | 0 | 0.034 | 0.003 |
| RIC1 (UniProt Q4ADV7) | -0.053 | -0.193 | 0.057 | -0.06 | 0.045 |
| RBM4 isoform 3 (UniProt Q9BWF3) | – | – | – | -0.099 | – |
| ROBO2 isoform 3 (UniProt Q9HCK4) | – | 0.136 | -0.019 | -0.042 | – |
| RLIM (UniProt Q9NVW2) | – | – | – | 0.289 | – |
| RANBP6 (UniProt O60518) | 0.013 | -0.345 (active) | 0.054 | 0.041 | 0.011 |

| Target | log2 fold change [1] | log2 fold change [2] | log2 fold change [3] | log2 fold change [4] | log2 fold change [5] |
| --- | --- | --- | --- | --- | --- |
| RNF24 isoform 2 (UniProt Q9Y225) | – | 0.918 (active) | -0.117 | 0.016 | – |
| RNF17 (UniProt Q9BXT8) | – | -0.016 | -0.021 | -0.106 | 0.107 |
| RXRA (UniProt P19793) | – | -0.154 | 0.07 | -0.08 | – |
| RBM45 (UniProt Q8IUH3) | – | – | – | 0.093 | – |
| RYR1 (UniProt P21817) | – | 0.066 | -0.017 | -0.069 | 0.101 |
| RMC1 (UniProt Q96DM3) | 0.008 | -0.391 (active) | 0.017 | -0.013 | 0.037 |
| RBM22 (UniProt Q9NW64) | 0.024 | -0.23 (active) | 0 | -0.053 | -0.023 |
| RNPC3 (UniProt Q96LT9) | – | -0.488 (active) | 0.145 | 0.036 | – |
| RALA (UniProt P11233) | 0.031 | 0.129 | -0.062 | 0 | -0.006 |
| RUFY2 isoform 1 (UniProt Q8WXA3) | -0.009 | – | – | -0.129 | -0.014 |
| RABL3 (UniProt Q5HYI8) | 0.031 | -0.126 | 0.445 | -0.039 | 0 |
| RPTOR (UniProt Q8N122) | 0.002 | -0.337 (active) | 0.048 | 0.012 | -0.01 |
| RAD54L (UniProt Q92698) | – | -1.06 (active) | 0.065 | – | – |
| RPS29 (UniProt P62273) | -0.105 | 0.145 | -0.03 | 0.205 | -0.085 |
| RHBDD1 (UniProt Q8TEB9) | -0.162 | – | – | – | 0.036 |
| SAP30 (UniProt O75446) | 0.001 | – | – | -0.024 | -0.022 |
| SERAC1 (UniProt Q96JX3) | – | 0.236 | 0.155 | – | -0.001 |
| RALGAPB isoform 3 (UniProt Q86X10) | – | – | – | – | -0.045 |
| RTTN (UniProt Q86VV8) | -0.14 | -0.607 (active) | 0.138 | – | 0.053 |
| ROCK1 (UniProt Q13464) | 0 | -0.211 (active) | – | -0.017 | -0.016 |
| RRM1 (UniProt P23921) | 0.011 | -0.227 (active) | 0.027 | -0.003 | -0.013 |
